Assay results as given in PubChem BioAssay AID1347056 (Sanford-Burnham Center for Chemical Genomics, 2019).
Screen size: about 360,000 compounds; about 3,600 (1%) were called active.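 How the source made its calls: active means compounds whose plate-normalised and pattern-corrected inhibition of the luciferase reporter signal at the single screening dose is 50% or more; inactive means the rest.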 The entries come from a sample that favours actives as a whole.

assay: inhibitors of TROY-driven NF-kB signaling, primary screen, Q293 LMP1-TROYcd cells, NF-kB luciferase, uHTS (AID 1347056); settings: Q293 LMP1-TROYcd NF-kB luciferase reporter, 4 h; at 10 µM; stronger effect = higher value

Row | SMILES | inhibition
1 | Cn1cc(/C=C/c2nc3ccccc3c(=O)n2-c2cccc([N+](=O)[O-])c2)c2ccccc21 | 53.2% (active)
2 | COc1ccc(/C=C/c2noc(-c3ccccc3OC(C)=O)n2)cc1 | 48.6% (inactive)
3 | CCC1Nc2ncnc(N3CCN(c4ccccc4)CC3)c2N(Cc2ccc(Cl)cc2)C1=O (centres undefined) | 18.3% (inactive)
4 | CC(=O)Nc1ccc(S(=O)(=O)NC2Cc3ccccc3C2)cc1 | -3.14% (inactive)
5 | CCn1c(Cc2ccc(OC)cc2)nnc1SCC(=O)Nc1ccc(N2CCOCC2)cc1 | 4.48% (inactive)
6 | COc1ccccc1C1C(C#N)=C(N)Oc2c1c(-c1ccccc1)nn2-c1ccccc1 (centres undefined) | 62% (active)
7 | NC(=O)C1CCN(C(=O)COc2ccc3c4c(c(=O)oc3c2)CCC4)CC1 | -10.9% (inactive)
8 | CCN(C(=O)CSc1nnc(-c2ccncc2)o1)c1ccccc1 | 2.98% (inactive)
9 | CCCCC(=O)Nc1ccc2c(c1)C(=O)NC2=O | 10.3% (inactive)
10 | CCOC(=O)c1cnc(SCc2nc(N)nc(Nc3ccc(OC)cc3)n2)nc1N | -4.61% (inactive)
11 | Fc1ccc2nc(-c3ccccc3)nc(SCc3nnc(-c4ccccc4)o3)c2c1 | -9.52% (inactive)
12 | Cc1ccc(SCC(=O)c2cc(C)c(OC(=S)N(C)C)c(C)c2)cc1 | 63.3% (active)
13 | CCC(=NC1CC(C)(C)NC(C)(C)C1)C1=C(O)CC(C)(C)CC1=O | -0.72% (inactive)
14 | O=C(CSc1ncnc2scc(-c3ccccc3)c12)NCc1ccc2c(c1)OCO2 | 22.3% (inactive)
15 | Cc1ccc(OCCCC(=O)Nc2ccc3c(c2)OCCO3)cc1 | 17.8% (inactive)
16 | CN(C)C(=O)c1cccc(-c2cnc3sc(NCc4ccc5c(c4)OCO5)nn23)c1 | 51.8% (active)
17 | CNc1cc(-c2c(OC)cccc2OC)ncn1 | -15.5% (inactive)
18 | COc1cccc(-c2nn(-c3ccccc3)cc2/C=C(\C#N)C(=O)NCCCn2ccnc2)c1 | -24.5% (inactive)
19 | C=CCN(c1ccccc1C(=O)NCC(=O)OCC)S(=O)(=O)c1ccc(C)cc1 | 1.62% (inactive)
20 | C/C(CC(=O)NCc1ccc(Cl)cc1)=N\NC(=O)COc1ccc(C)cc1Br | -10.5% (inactive)
21 | COC(=O)c1sccc1NC(=O)CSc1ccccc1NS(=O)(=O)c1cc(Cl)ccc1Cl | 51.4% (active)
22 | COC(=O)c1sccc1NS(=O)(=O)c1ccc(F)cc1F | 10.6% (inactive)

Row | SMILES | inhibition
23 | CC(=O)N1CCN(c2ccccc2NC(=S)NC(=O)c2cc3ccccc3o2)CC1 | 5.79% (inactive)
24 | Cc1ccc2nc(-c3ccc(NC(=O)c4cccnc4)cc3)oc2c1 | 50.8% (active)
25 | O=C(CN1CCN(C2CCS(=O)(=O)C2)CC1)N1N=C(c2ccc(Cl)cc2)CC1c1ccco1 (centres undefined) | 58.2% (active)
26 | FC(F)(F)COc1nc(N2CCCCC2)nc(N2CCNCC2)n1 | -47.4% (inactive)
27 | CCOC(=O)CCC(NC(=O)c1ccc(CNc2nc3cc(C(F)(F)F)ccc3nc2C(=O)OCC)cc1)C(=O)OCC (centres undefined) | -25.2% (inactive)
28 | C=CCC(NCc1ccco1)c1ccc(OC)cc1 (centres undefined) | 14.2% (inactive)
29 | CC(=O)Nc1ccc(NC(=O)CSC2=NS(=O)(=O)c3ccccc3N2)cc1 | -4.58% (inactive)
30 | COc1cccc2c1C(=O)c1c(O)c3c(c(O)c1C2=O)CC(O)(C(C)=NNC(=O)c1ccc(Cl)c(Cl)c1)CC3OC1CC(N)C(O)C(C)O1 (centres undefined) | 69.6% (active)
31 | CC(C)(C)c1ccc(Oc2ccc(N)cc2)cc1 | 86.2% (active)
32 | CC(C)CCC(C)NC(=O)c1ccc2nccnc2c1 (centres undefined) | -39.8% (inactive)
33 | COc1ccccc1-c1oc2ccccc2c1C#CCCCCO | 2.78% (inactive)
34 | O=C(Cc1ccccc1F)NC1CCSc2ccccc21 (centres undefined) | 6.21% (inactive)
35 | COC(=O)[C@]1(C)N[C@H](CN(C)C(=O)c2ccc(C(C)(C)C)cc2)[C@@H]2C(=O)N(C)C(=O)[C@@H]21 | -13.4% (inactive)
36 | COc1ccc(N(CC(=O)NCc2ccc(F)cc2)C(=O)CCC(=O)Nc2nccs2)cc1 | -6.88% (inactive)
37 | COC(c1ccccc1)(c1ccccc1)C(Oc1nc(C)cc(C)n1)C(=O)O (centres undefined) | 4.6% (inactive)
38 | COCCNc1nc(NCc2ccc(NC(C)=O)cc2)c2sccc2n1 | 8.19% (inactive)
39 | O=C(CCc1nc(-c2ccccc2)no1)Nc1cccc(C(=O)NC2CC2)c1 | 18.6% (inactive)
40 | CC(=O)c1ccc(N2CCN(S(=O)(=O)c3ccc4c(c3)CC(=O)N4C)CC2)cc1 | -27.6% (inactive)
41 | COC(=O)c1ccccc1NC(=O)Cn1nc(C(F)(F)F)c2c1CCC2 | -27% (inactive)
42 | CCN1C(=O)[C@@H]2[C@@H]3CN(S(=O)(=O)c4ccccc4C)[C@@H](c4ccc(Cl)cc4)[C@@H]3C(=O)C[C@@H]2C1=O | 14.4% (inactive)
43 | COc1ccccc1C(=O)c1ccccc1C(=O)c1ccccc1 | 9.22% (inactive)
44 | COc1ccc(/C=C2/SC(=O)N(CCCCCC(=O)Nc3ccccc3C(=O)O)C2=S)cc1 | 62.8% (active)

Row | SMILES | inhibition
45 | O=C(Nc1ccc2c(c1)OCCO2)C1CCCC1 | 81.7% (active)
46 | CCc1ccccc1NC(=O)CN(c1ccc(OC)cc1OC)S(=O)(=O)c1ccccc1[N+](=O)[O-] | 1.82% (inactive)
47 | COc1cc(NC(=O)COc2ccccc2Cl)ccc1NC(=O)C(C)C | -6.06% (inactive)
48 | COc1ccc(S(=O)(=O)N2CCC(C(=O)OCC(=O)c3ccccc3)CC2)cc1[N+](=O)[O-] | -4.41% (inactive)
49 | COc1ccc(CCC(=O)OCC(=O)Nc2ccc(C)c(S(=O)(=O)N(C)C)c2)cc1 | 12.9% (inactive)
50 | N#Cc1cccc(NC(=O)c2cc(C3CCCCN3C(=O)CCc3ccccc3)on2)c1 (centres undefined) | 19.9% (inactive)
51 | CC1CCCN(C(=O)CN2C(=O)c3ccccc3S2(=O)=O)C1 (centres undefined) | 58.2% (active)
52 | CCNC(=S)N(CCN(CC)CC)Cc1cc2cc3c(cc2[nH]c1=O)OCO3 | 7.05% (inactive)
53 | Cc1cc(OC(=O)c2ccc(OC(C)C)cc2)c([N+](=O)[O-])c(=O)[nH]1 | -22.1% (inactive)
54 | CC(=O)Nc1sc2c(c1C(c1cccc(F)c1)N1CCN(CCO)CC1)CCCC2 (centres undefined) | -6.54% (inactive)
55 | CCc1ccc(C(CNc2nc(C(F)(F)F)nc3ccccc23)N(C)C)cc1 (centres undefined) | 4.28% (inactive)
56 | CCOC(=O)/C(C#N)=C\c1c(C)cc(C)c(COC(C)=O)c1C | -28.3% (inactive)
57 | O=C(CN1CCOCC1)Nc1ccc(NC(=O)CN2CCOCC2)c(Cl)c1 | -4.68% (inactive)
58 | COc1ccc(N2CCN(CCCNC(=O)C3CCN(S(=O)(=O)N4CCOCC4)CC3)CC2)cc1 | 91.5% (active)
59 | O=C(Nc1ccc2c(c1)OCCO2)c1ccc(Cl)c(S(=O)(=O)N2CCCCC2)c1 | 54.4% (active)
60 | Cc1ccc(NNC(=O)C2CCC2)cc1C | -8.76% (inactive)
61 | Clc1nc(NC2CCCC2)nc(N2CCOCC2)n1 | 9.54% (inactive)
62 | O=C(Cn1cnc2ccccc2c1=O)Nc1cccc(S(=O)(=O)N2CCCCC2)c1 | 6.2% (inactive)
63 | CC(NC(=O)COC(=O)c1ccc2ccccc2n1)c1ccccc1 (centres undefined) | -0.28% (inactive)
64 | CC(C)C[C@H]1CNC(=O)C(=O)N1C[C@H]1CCCN1C[C@H](Cc1ccc(O)cc1)N1C[C@H](CC(C)C)N(CC2CCCCCC2)C(=O)C1=O | -20.6% (inactive)
65 | O=C(Nc1cccnc1)c1ccc(Cl)cc1[N+](=O)[O-] | -20.1% (inactive)
66 | O=C(O)CC(SCC(=O)Nc1ccc(Br)cc1)C(=O)O (centres undefined) | 67.2% (active)

Row | SMILES | inhibition
67 | COc1ccc2nc(-c3ccccn3)ccc2c1 | 6.94% (inactive)
68 | O=C(NN=Cc1ccc2c(c1)CCC2)c1ccccc1O | -55% (inactive)
69 | O=C(/C=C/c1ccc(Cl)cc1)N1CCN(c2ccccc2[N+](=O)[O-])CC1 | 9.62% (inactive)
70 | Cc1ccc2oc(=O)c3cnn(CC(=O)N(Cc4ccco4)C4CCCCC4)c3c2c1 | 58.7% (active)
71 | CC1(C)Cc2c(sc(NC(=O)C(=O)NCC3CCCO3)c2C(=O)O)CO1 (centres undefined) | -13.6% (inactive)
72 | Cn1c(-c2ccc(F)cc2)cc2onc(-c3ccccc3Cl)c2c1=O | 6.78% (inactive)
73 | O=[N+]([O-])c1ccc(N2CCN(S(=O)(=O)c3ccccc3)CC2)cc1N1CCc2ccccc2C1 | -19.3% (inactive)
74 | Cc1ccc(S(=O)(=O)N2CCC(C(=O)N[C@@H](C)C(=O)NCc3ccco3)CC2)cc1 | 13.7% (inactive)
75 | CC(NS(=O)(=O)c1ccc(Cl)cc1)C(=O)Nc1ccc2c(c1)OCCO2 (centres undefined) | 2.15% (inactive)
76 | O=C(NCCN1CCOCC1)/C(=C/c1ccc(F)cc1)NC(=O)c1ccccc1 | -11.7% (inactive)
77 | CN1OC[C@@H]2CN(S(=O)(=O)c3cccc(C(F)(F)F)c3)[C@H](c3ccc(-c4cc5ccccc5o4)cc3)C[C@@H]21 | 64.2% (active)
78 | CSc1ncnc2c1ncn2CCCNCC1CCCCC1 | 10.9% (inactive)
79 | COC(=O)CNC(=O)c1ccc(OC2CCN(C(=O)C3CC3)CC2)cc1 | 2.78% (inactive)
80 | CCCCC(=O)Nc1c2c(nn1-c1ccc([N+](=O)[O-])cc1)CS(=O)(=O)C2 | -5.93% (inactive)
81 | CCCCSc1nnc2c(n1)OC=Nc1ccccc1-2 | -39.1% (inactive)
82 | COc1cccc(NC(=O)C(Sc2nc3ccccc3c(=O)n2CC(C)C)c2ccccc2)c1 (centres undefined) | -17.8% (inactive)
83 | CCN1CCN(c2ccc(S(=O)(=O)N3CCCCC3)cc2NC(=O)Cc2c(Cl)cccc2Cl)CC1 | 4.53% (inactive)
84 | CC(Oc1ccc(Br)cc1)C(=O)NCC(c1ccco1)N1CCCCC1 (centres undefined) | 7.2% (inactive)
85 | O=C(c1noc2c1CCCC2)N1CCc2ccccc2C1 | -14.7% (inactive)
86 | O=c1[nH][nH]c(C(F)(F)F)c1C=NCc1ccccc1Cl | -4.3% (inactive)
87 | CCCCC(NS(=O)(=O)c1ccc(C)cc1)C(=O)Oc1ccc2c3c(c(=O)oc2c1)CCC3 (centres undefined) | 69.9% (active)
88 | CC1=CC=CN2C1=NC(=O)CC2(C)C(=O)N(CC(=O)NC1CCCC1)c1ccccc1C (centres undefined) | 6.68% (inactive)

Row | SMILES | inhibition
89 | COc1ccccc1CN(C)c1nnnn1-c1ccccc1 | 7.2% (inactive)
90 | NC(=O)C[n+]1cccc(C(N)=O)c1 | -13.6% (inactive)
91 | O=C(CSC(=S)N1CCOCC1)c1ccccc1 | 50.2% (active)
92 | O=C(COc1ccc(Br)cc1F)NCC1(N2CCCCC2)CCCCC1 | -6.39% (inactive)
93 | CC(Nc1nc(N2CCCC2)nc2ccccc12)c1ccccc1 (centres undefined) | 5.36% (inactive)
94 | C=CCN(CC=C)S(=O)(=O)c1ccc(C(=O)Nc2nc3c(s2)CCc2ccccc2-3)cc1 | 4.01% (inactive)
95 | CCOc1cc(/C=N/NC(=O)OC)ccc1OCCSc1ccc(Cl)cc1 | 14.9% (inactive)
96 | CC1CCCCC1NC(=O)Cn1cnc2c1c(=O)n(C)c(=O)n2C (centres undefined) | -7% (inactive)
97 | O=C1CSC(=S)N1c1ccc(Cl)c(Cl)c1 | 33.2% (inactive)
98 | COc1ccccc1N(C)S(=O)(=O)c1ccc(Cl)c(C(=O)Nc2ccncc2)c1 | -12.4% (inactive)
99 | CCCC(C)C(=O)NCc1ccncc1 (centres undefined) | 8.22% (inactive)
100 | O=C(O)C1=C[C@H](c2cccs2)C[C@H](OCCCCO)O1 | -7.03% (inactive)
101 | COc1cccc(OCc2cc(/C=N/NC(=O)c3nc(Cl)c(Cl)c(N)c3Cl)ccc2OC)c1 | 11.1% (inactive)
102 | Cc1onc(-c2ccc(Cl)cc2)c1-c1ccnn1S(=O)(=O)c1ccc(Cl)cc1 | -10.7% (inactive)
103 | COCc1cc(C)nc(Nc2cc(C)ccc2C)c1C#N | 0.76% (inactive)
104 | COc1ccc2c(c1)C=CC1(O2)N(CCO)c2ccccc2C1(C)C (centres undefined) | 74.4% (active)
105 | COc1ccc(N(CC(=O)NC(C)(C)C)C(=O)c2ccco2)cc1 | -5.86% (inactive)
106 | CCCCN1C(=O)C(=O)N(CC(=O)Nc2cccc(C(C)=O)c2)C1=O | -16.1% (inactive)
107 | O=C(NC(=S)Nc1cc(C(F)(F)F)ccc1N1CCOCC1)c1ccc(-c2cccc(Cl)c2)o1 | -13.2% (inactive)
108 | CN(CCC(=O)Nc1cc(S(=O)(=O)N(C)C)ccc1Cl)CC(=O)Nc1ccc(F)cc1 | 1.42% (inactive)
109 | COc1ccccc1/C=C/CN1CCC(CO)(Cc2ccccc2)CC1 | -1.26% (inactive)
